The values below come from PubChem BioAssay (NCI).

The panel holds about 83,000 compounds, 20% with a hit somewhere; the sample as a whole holds those more often.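 The endpoint reported here, percent growth, reads 100 for growth as untreated, 0 for no net growth and -100 for all cells dead.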 Unmarked numbers belong to inactive results. Active and inactive are the calls of the source. How the source made its calls: active means growth percent below 10; inactive means the rest.

Common to all, as to test: NCI-60 one-dose screen, 48 h (100 = growth as untreated, 0 = no growth, -100 = all killed)
What all share (conditions): 10 µM unless noted

The test system of test [1] is DU-145 prostate.
Test [2] relates to K-562 leukemia.
Test [3] relates to MALME-3M melanoma.
Test [4] has as its system MDA-MB-231 breast.
Test [5] deals with RXF 393 renal.
The subject of test [6] is SF-268 CNS.
Test [7] deals with SF-295 CNS.
For test [8], the system named is SF-539 CNS.
Test [9] relates to UACC-257 melanoma.
The subject of test [10] is M14 melanoma.

Turning to `COc1ccc(CCNc2nc(SC)nc(-c3cccc([N+](=O)[O-])c3)c2C#N)cc1OC`, the growth in [1] is 91.7%; in test [2] it was 92.1%; in test [3], 77.8%; in test [4] it was 83.1%; in test [5] it was 90.1%; in test [6] it was 63.6%. The growth in [7] is 88.5%; in test [8] it was 74.6%; in test [9], 89.7%; in [10], 93.1%.
Take `Nc1ccc(-c2cc3c(NCc4ccccc4)ncnc3s2)cc1`: the growth in [1] was 55.8%; in [2], 61.8%; in test [3] it was 91.3%; in [4], 86%; in test [5] it was 74.2%; in test [6], 86.9%. The growth in test [7] is 83.5%; in [8] it was 86%; in test [9], 85.8%; in [10], 103%.
With `COc1ccc(-n2nc(C)c3c(Nc4ccc(NC(=O)Nc5cc(C(F)(F)F)ccc5F)cc4)ncnc32)cc1`, the growth in test [1] is 63.6%; in test [2] it was 6.88% (active); in [3], 38.9%; in test [4], -9.99% (active); in [5] it was -13.2% (active); in [6] it was 42.6%. Moreover, the growth in test [7] is -32.1% (active); in [8] it was 16.8%; in [9], 45%; in [10], -29.6% (active).
For the compound `COc1ccc(/C=C/c2nc3ccccc3nc2/C=C/c2ccc(OC)cc2)cc1`, the growth is 105% in test [1]; 101% in test [2]; 109% in [3]; 111% in test [4]; 80.3% in test [5]; 99.5% in test [6]. In addition, the growth in [7] is 102%; in test [8] it was 89.8%; in [9], 106%; in test [10], 93%.
Consider `O=C1/C(=C/c2cn(-c3ccccc3)nc2-c2ccccc2)SC(=S)N1CCc1ccccc1`, for which the growth is 110% in test [1]; 108% in test [2]; 104% in test [3]; 106% in test [4]; 111% in test [5]; 95.5% in test [6]. In addition, the growth in [7] was 103%; in [8], 106%; in test [9], 113%; in test [10] it was 102%.
Turning to `CC(=O)O[C@H]1[C@@H]2OC(=O)C(CSc3ccccc3)[C@@H]2C[C@H]2O[C@]2(C)CC/C=C(\C)CCC[C@@H]1C` (stereo not given in full), the growth was 1.69% (active) in [1]; 63.1% in [2]; 87.2% in test [3]; 14.9% in [4]; -53.3% (active) in test [5]; 44.7% in test [6]. Also, the growth was 49.3% in test [7], 57% in test [8], 15.8% in test [9] and 51.7% in [10].
Take `COc1cc(CNc2oc(-c3ccccc3)c(-c3ccccc3)c2C#N)cc(CN2CCN(C)CC2)c1O`: the growth in test [1] was 59.9%; in test [2] it was -9.86% (active); in [3], 20.6%; in [4], 75.3%; in test [5] it was 42.8%; in [6], 69.8%. The growth was 51.7% in test [7], 71.3% in test [8], -4.26% (active) in test [9] and -62.2% (active) in [10].
Turning to `COc1ccc(/C=C/c2nc(-c3n[nH]c(=O)n3-c3ccccc3)c3ccccc3n2)cc1`, the growth was 102% in [1]; 95.7% in test [2]; 94.3% in [3]; 94.5% in test [4]; 101% in test [5]; 97.3% in test [6]. Further, the growth in [7] is 99.6%; in test [8], 101%; in test [9], 106%; in test [10] it was 94.1%.
As to `COc1cc(-c2nn(C)nc2-c2cc3ccccc3s2)cc(OC)c1OC`, the growth in [1] was 20.1%; in [2], 8.42% (active); in [3] it was 76.1%; in test [4], 37.7%; in test [5], 35.3%; in [6], 39.8%. Besides, the growth in test [7] was 9.39% (active); in test [8], -9.68% (active); in test [9], 54.7%; in [10], 10.9%.
For `COc1ccc(-c2nc3ccc(-c4nc5ccc(N6CCN(c7ccncc7)CC6)cc5[nH]4)cc3[nH]2)cc1OC`, the growth in test [1] was 42.7%; in test [2] it was 29.5%; in test [3], -25% (active); in test [4] it was 63%; in test [5] it was 85.1%; in test [6], 38.4%. Besides, the growth in [7] was 49.8%; in test [8], 42.5%; in test [9], 11.6%; in test [10], 13.6%.
Take `N#Cc1cnn(-c2nc3c(Cl)cccc3s2)c1N`: the growth was 96% in test [1]; 92.8% in [2]; 85.9% in test [3]; 60.6% in test [4]; 92.7% in test [5]; 87% in [6]. For the same compound, the growth in test [7] was 82.3%; in test [8], 82.2%; in [9], 102%; in [10] it was 96.1%.
For the compound `Cn1ccnc1C(=O)/C=C/c1ccccc1`, the growth is -54.5% (active) in [1]; 8.07% (active) in test [2]; 62.9% in test [3]; 34.7% in [4]; 12.9% in test [5]; 23.3% in [6]. Besides, the growth in [7] is 20.5%; in [8], -38% (active); in test [9], 51.8%; in [10], -1.9% (active).
As to `COc1ccc(-c2nc3ccc(-c4nc5ccc(N6CCN(c7ccccc7)CC6)cc5[nH]4)cc3[nH]2)cc1OC`, the growth in test [1] is -42.4% (active); in test [2] it was -31.7% (active); in [3], -63.8% (active); in [4] it was -22% (active); in [5] it was -37.1% (active); in test [6], 11.4%. For the same compound, the growth in test [7] was 22.1%; in [8] it was 17.5%; in [9], -19.8% (active); in [10], 1.2% (active).
On to `COc1cc2nc(N3CCCC3)nc(NCCc3ccccc3)c2cc1OC`, for which the growth in test [1] was 37.6%; in test [2] it was -19.3% (active); in test [3], 82.1%; in test [4], 59.3%; in test [5], 67.9%; in test [6], 87.2%. In addition, the growth in [7] was 80%; in test [8] it was 86.1%; in [9], 115%; in test [10] it was 78.4%.
For `CSc1nc(Nc2cccc(NC(=O)/C(C#N)=C/c3c(Cl)cccc3Cl)c2)c(C#N)c(-c2cccc([N+](=O)[O-])c2)n1`, the growth in [1] was 58%; in test [2], 20.4%; in test [3] it was 96.5%; in test [4], 52.5%; in [5], 68.3%; in test [6], 59.6%. Also, the growth in test [7] is 92%; in [8], 65.2%; in test [9] it was 73.5%; in test [10], 22.6%.
For `CC(=O)Nc1ccc(S(=O)(=O)Nc2cccc(-c3nc(-c4ccc(NC(=O)c5cccnc5)cc4Cl)no3)c2)cc1`, the growth in test [1] was 54.6%; in [2], 18.9%; in [3], 59.7%; in test [4], 47.5%; in test [5], 76.5%; in test [6] it was 48.2%. For the same compound, the growth in test [7] was 42.2%; in [8] it was 7.87% (active); in [9] it was 35%; in test [10], 27.1%.
In the case of `CON1C(=O)CC[C@]2(C)[C@H]3CC[C@@H]4C([C@@]5(C)CCC(=O)O5)CC[C@@]4(C)[C@]3(C)CC[C@H]2C1(C)C` (stereo not given in full), the growth in test [1] was 107%; in [2], 83%; in test [3] it was 105%; in test [4], 96.5%; in test [5], 98%; in test [6], 97.4%. Also, the growth was 104% in test [7], 99.8% in [8], 107% in test [9] and 97% in [10].
On to `C#CC(F)(F)[C@]1(O)CC[C@H]2[C@@H]3CCC4=CC(=O)CCC4=C3[C@@H](c3ccc(C(C)=O)cc3)C[C@@]21C`, for which the growth in test [1] was 86.4%; in test [2] it was 61.4%; in test [3], -63.4% (active); in [4], 60.6%; in test [5] it was 85.4%; in test [6] it was 36.3%. In addition, the growth in [7] was 22.5%; in test [8], -81.9% (active); in test [9] it was 89.8%; in test [10], 96.6%.
With `NC(=O)c1cc(Br)ccc1NC(=O)/C=C/c1ccccc1`, the growth in [1] was -5.67% (active); in test [2] it was 15%; in [3] it was 96.5%; in test [4] it was 45.3%; in [5] it was 39.3%; in [6], 43.5%. In addition, the growth in test [7] is 51.3%; in test [8], 9.78% (active); in test [9], 49.1%; in [10] it was 28.3%.
`O=C1OCC2=C1C(c1ccncc1)c1cc3c(cc1N2CCO)OCO3` (stereo not given): the growth was 107% in [1]; 110% in test [2]; 89.9% in test [3]; 101% in [4]; 99.3% in test [5]; 97.7% in test [6]. Moreover, the growth in test [7] is 102%; in test [8] it was 101%; in test [9], 99.5%; in [10] it was 107%.
For the compound `COc1cc2c(cc1-c1c(C)noc1C)ncc1nc(C3CCOCC3)n([C@@H](C)COC(F)F)c12`, the growth in test [1] was 73.1%; in test [2], 34.2%; in test [3] it was 66.3%; in [4], 42.8%; in test [5], 59.4%; in test [6] it was 70.8%. Further, the growth was 52% in test [7], 31.8% in test [8], 36.7% in test [9] and 41% in [10].
Turning to `CCOC(=O)c1sc2nc(-c3cccc(OC)c3)nc(N3CCOCC3)c2c1C`, the growth is 101% in [1]; 97.2% in [2]; 117% in test [3]; 95% in test [4]; 95.6% in test [5]; 88.4% in [6]. Besides, the growth in test [7] was 99.5%; in test [8], 98.8%; in test [9], 115%; in [10], 120%.
For the compound `Nc1nc2ncc(CCNc3ccc(C(=O)O)cc3)nc2c(=O)[nH]1`, the growth in test [1] was 128%; in test [2], 115%; in [3] it was 137%; in test [4] it was 107%; in test [5], 112%; in test [6], 120%. For the same compound, the growth was 110% in test [7], 101% in test [8], 104% in [9] and 107% in [10].
`COc1cccc(/C=N/NC(=O)c2ccccc2Nc2ccnc(C(F)(F)F)c2)c1O`: the growth was 22.8% in test [1]; 33.7% in [2]; 1.24% (active) in test [3]; 42.6% in [4]; 21% in test [5]; 18.9% in [6]. Besides, the growth was 18.6% in test [7], 0.849% (active) in [8], 8.18% (active) in test [9] and -30.1% (active) in test [10].
Take `N#C/C(=C\c1ccc(-c2ccc(Cl)c(Cl)c2)o1)c1nc(-c2ccco2)cs1`: the growth was 114% in test [1]; 113% in test [2]; 89.1% in [3]; 84.1% in test [4]; 121% in test [5]; 97.2% in [6]. Moreover, the growth in test [7] is 98.7%; in test [8] it was 101%; in test [9], 118%; in test [10], 99.3%.
In the case of `Cc1ccc(/C=C2\SC(=S)N(CC(=O)NCCCN3CCOCC3)C2=O)cc1`, the growth in [1] is 104%; in test [2], 89.6%; in test [3] it was 95.1%; in test [4], 91.9%; in test [5], 101%; in test [6] it was 96.5%. For the same compound, the growth in [7] is 91.1%; in test [8] it was 93.7%; in [9], 101%; in [10], 102%.
